Drawing on ChEMBL document CHEMBL3988442, “University of Dundee, Small-Polar-MMV Screening Library” (2021), this text covers Percent Effect for eleven compounds.

Each structure is given as a SMILES string. For some of these results: Results with a measured potency or affinity are listed apart.

What all share (design): scale not given: direction of the effect not stated beside the values
The target in assay [1] is Protein translocase subunit SecA (Escherichia coli (strain K12)) (UniProt P10408). In words: Assay to Identify E. coli SecA ATPase Inhibitors. It counts as functional. To be noted: 30 µM.
The target of assay [2] is T1, Ubiquitin-activating enzyme e1, putative (Leishmania donovani (strain BPK282A1)) (UniProt E9BSI1).
T1 sequence (whole entry): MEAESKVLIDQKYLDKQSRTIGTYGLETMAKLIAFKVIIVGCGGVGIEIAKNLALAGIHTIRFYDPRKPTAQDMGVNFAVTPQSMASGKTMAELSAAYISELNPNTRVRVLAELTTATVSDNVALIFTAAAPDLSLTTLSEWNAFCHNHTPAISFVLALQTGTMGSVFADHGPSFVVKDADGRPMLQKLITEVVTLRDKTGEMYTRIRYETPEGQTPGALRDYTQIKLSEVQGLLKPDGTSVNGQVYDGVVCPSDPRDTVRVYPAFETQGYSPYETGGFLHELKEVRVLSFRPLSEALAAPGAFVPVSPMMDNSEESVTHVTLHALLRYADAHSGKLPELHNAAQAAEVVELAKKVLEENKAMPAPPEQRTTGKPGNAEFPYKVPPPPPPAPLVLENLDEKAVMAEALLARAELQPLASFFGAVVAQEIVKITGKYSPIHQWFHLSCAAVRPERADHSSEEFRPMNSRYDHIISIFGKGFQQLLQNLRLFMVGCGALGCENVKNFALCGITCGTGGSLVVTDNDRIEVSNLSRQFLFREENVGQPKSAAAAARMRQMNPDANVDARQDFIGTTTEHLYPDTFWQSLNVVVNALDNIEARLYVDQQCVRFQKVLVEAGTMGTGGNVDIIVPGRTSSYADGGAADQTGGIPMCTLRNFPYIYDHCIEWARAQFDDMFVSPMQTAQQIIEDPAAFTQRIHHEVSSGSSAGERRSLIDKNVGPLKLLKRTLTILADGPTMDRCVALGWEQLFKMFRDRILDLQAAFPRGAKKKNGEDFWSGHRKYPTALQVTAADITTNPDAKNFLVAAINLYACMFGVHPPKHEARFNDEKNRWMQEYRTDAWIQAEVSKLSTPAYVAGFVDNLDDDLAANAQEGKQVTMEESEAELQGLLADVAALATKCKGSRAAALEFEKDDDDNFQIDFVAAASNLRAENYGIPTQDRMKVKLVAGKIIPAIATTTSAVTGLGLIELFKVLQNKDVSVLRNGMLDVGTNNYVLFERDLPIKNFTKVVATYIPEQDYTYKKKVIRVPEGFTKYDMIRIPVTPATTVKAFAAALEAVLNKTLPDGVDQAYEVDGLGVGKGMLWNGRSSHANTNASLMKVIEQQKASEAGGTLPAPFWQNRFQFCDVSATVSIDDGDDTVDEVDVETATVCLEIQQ
Put plainly: Leishmania donovani Ubiquitin Activating Enzyme (LdE1). Format: functional. As to conditions: 30 µM.

Assay [3] addresses AMP-activated protein kinase, AMPK (Homo sapiens) (UniProt P54646+O43741+P54619+Q9UGJ0+Q9Y478+Q13131+Q9UGI9). In words: AMP-dependent Kinase enzyme assay. An in vitro enzyme assay that detects ADP turnover that is directly proportional to AMPK activity. This uses naive AMPK that is activated during the assay with MK-8722. Format: functional. To be noted: 30 µM.
In assay [4] the target is Sialic acid-binding Ig-like lectin 9 (Homo sapiens) (UniProt Q9Y336). In words: Hs-Siglec9 ALPHAscreen SOP 20170721. To be noted: 10 µM.
For assay [5], the system named is Trypanosoma cruzi. Put plainly: Trypanosoma cruzi phosphomannomutase and mannose-1-phosphate guanylyltransferase assay. It counts as functional. To be noted: 10 µM.
Assay [6] has as its target T2, Arginase-2, mitochondrial (Homo sapiens) (UniProt P78540).
T2 sequence (whole entry): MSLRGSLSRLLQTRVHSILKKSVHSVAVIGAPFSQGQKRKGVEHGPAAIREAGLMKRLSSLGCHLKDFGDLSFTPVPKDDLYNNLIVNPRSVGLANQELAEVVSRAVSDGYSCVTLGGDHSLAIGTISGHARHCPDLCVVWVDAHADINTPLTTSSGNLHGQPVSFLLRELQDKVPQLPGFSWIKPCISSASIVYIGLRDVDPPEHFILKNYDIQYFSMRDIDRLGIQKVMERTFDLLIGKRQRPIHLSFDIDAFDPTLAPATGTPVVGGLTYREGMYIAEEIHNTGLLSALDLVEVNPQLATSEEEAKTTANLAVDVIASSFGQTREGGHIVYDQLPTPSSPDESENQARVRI
In words: in vitro enzyme assay to detect the production of urea directly proportional to the activity of Arginase II. Note: in the data most compounds retested in dose-response had high values. To be noted: 33.3 µM. Format: functional.

In assay [7] the target is T3, Proteasome subunit beta (Trypanosoma cruzi) (UniProt O96673).
T3 sequence (whole entry): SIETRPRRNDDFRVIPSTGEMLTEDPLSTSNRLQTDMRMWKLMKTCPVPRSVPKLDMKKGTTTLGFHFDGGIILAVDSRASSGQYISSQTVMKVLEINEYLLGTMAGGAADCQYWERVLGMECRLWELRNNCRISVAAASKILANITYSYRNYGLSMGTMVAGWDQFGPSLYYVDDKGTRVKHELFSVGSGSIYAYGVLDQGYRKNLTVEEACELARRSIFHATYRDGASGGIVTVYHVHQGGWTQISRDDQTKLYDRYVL
Put plainly: Trypanosoma cruzi proteasome chymotrypsin-like activity (TcProtChymo) assay. Note: in the data most compounds retested in dose-response had high values. Format: functional. To be noted: 9.37 µM.

The species named for assay [8] is Homo sapiens. Put plainly: To identify inhibition of the IFN signalling (Jak-Stat) pathway via expression of an eGFP reporter gene under the control of an IFN-stimulated response element (ISRE) containing MxA promoter. Format: functional. To be noted: 30 µM.
In assay [9] the target is T4, Tyrosyl-tRNA synthetase, putative (Trypanosoma cruzi (strain CL Brener)) (UniProt Q4DSP6).
T4 sequence (whole entry): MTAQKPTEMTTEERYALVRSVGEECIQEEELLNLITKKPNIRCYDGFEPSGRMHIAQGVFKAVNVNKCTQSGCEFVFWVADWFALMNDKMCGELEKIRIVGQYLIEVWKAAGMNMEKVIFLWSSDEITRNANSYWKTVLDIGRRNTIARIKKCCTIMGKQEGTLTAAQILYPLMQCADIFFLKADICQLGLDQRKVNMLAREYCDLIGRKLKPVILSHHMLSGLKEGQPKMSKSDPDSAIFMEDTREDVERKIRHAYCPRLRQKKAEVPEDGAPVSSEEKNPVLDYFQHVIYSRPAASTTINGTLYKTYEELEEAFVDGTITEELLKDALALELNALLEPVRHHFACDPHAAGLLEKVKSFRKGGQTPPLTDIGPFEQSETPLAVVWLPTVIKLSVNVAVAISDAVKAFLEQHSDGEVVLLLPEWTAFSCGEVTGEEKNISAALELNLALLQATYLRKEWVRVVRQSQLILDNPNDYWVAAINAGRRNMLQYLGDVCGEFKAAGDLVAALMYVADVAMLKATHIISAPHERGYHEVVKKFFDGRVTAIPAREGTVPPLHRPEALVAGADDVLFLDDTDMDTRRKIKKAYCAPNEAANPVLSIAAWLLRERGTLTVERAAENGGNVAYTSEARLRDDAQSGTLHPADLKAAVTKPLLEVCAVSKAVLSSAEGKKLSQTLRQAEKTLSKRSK
Put plainly: Trypanosoma cruzi tyrosyl tRNA synthetase (TcYRS) _High Tyrosine SOP. Note: in the data most compounds retested in dose-response had high values. Format: functional. As to conditions: 30 µM.

The target in assay [10] is T4, Tyrosyl-tRNA synthetase, putative (Trypanosoma cruzi (strain CL Brener)). In words: Trypanosoma cruzi tyrosyl tRNA synthetase (TcYRS) SOP. It counts as functional. To be noted: 30 µM.
In assay [11] the target is Chromo domain-containing protein 1 (Saccharomyces cerevisiae (strain ATCC 204508 / S288c) (Baker's yeast)) (UniProt P32657). Put plainly: ScCHD-1 Enzyme Inhibition Assay. Note: in the data most compounds retested in dose-response had high values. It counts as functional. To be noted: 30 µM.
Chromo domain-containing protein 1 (Saccharomyces cerevisiae (strain ATCC 204508 / S288c) (Baker's yeast)), sequence (P32657 whole entry, the tested form may be a part): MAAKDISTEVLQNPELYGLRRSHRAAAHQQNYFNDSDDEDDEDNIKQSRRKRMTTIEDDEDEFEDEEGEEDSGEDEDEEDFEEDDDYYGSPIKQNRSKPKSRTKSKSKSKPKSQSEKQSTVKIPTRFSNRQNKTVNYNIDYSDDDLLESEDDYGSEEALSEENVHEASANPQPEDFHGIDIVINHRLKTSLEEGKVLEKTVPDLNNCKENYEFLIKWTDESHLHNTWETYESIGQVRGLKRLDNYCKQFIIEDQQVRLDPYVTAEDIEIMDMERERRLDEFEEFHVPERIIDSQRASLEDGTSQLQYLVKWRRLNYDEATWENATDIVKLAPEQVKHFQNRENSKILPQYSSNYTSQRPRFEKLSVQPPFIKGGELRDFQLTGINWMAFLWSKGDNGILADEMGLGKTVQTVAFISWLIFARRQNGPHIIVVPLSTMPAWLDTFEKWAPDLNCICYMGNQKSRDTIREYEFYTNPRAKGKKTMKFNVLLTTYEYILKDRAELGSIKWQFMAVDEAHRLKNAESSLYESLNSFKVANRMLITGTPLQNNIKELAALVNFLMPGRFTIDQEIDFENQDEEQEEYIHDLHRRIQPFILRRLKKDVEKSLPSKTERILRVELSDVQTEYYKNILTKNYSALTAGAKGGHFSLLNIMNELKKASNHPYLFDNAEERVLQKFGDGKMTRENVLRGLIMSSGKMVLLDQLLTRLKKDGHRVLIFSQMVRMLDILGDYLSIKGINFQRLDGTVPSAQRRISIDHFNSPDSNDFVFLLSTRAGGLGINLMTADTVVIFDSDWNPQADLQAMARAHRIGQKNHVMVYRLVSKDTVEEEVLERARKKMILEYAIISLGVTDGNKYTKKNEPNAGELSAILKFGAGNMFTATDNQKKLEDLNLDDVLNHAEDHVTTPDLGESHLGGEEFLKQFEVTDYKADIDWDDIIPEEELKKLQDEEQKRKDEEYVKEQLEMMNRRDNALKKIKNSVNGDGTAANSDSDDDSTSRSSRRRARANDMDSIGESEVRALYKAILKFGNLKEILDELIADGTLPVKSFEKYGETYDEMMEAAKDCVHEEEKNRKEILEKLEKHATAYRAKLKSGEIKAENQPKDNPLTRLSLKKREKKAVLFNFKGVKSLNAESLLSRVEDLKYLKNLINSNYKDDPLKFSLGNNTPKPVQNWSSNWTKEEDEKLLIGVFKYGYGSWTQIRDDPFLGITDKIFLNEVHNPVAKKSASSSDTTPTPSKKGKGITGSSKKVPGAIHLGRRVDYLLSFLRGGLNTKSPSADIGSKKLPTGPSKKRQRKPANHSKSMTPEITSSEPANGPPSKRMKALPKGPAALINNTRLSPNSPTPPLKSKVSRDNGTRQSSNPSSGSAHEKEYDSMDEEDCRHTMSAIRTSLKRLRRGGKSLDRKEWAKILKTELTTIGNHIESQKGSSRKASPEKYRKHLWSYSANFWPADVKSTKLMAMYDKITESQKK

Sialic acid-binding Ig-like lectin 9 (Homo sapiens), sequence (Q9Y336 whole entry): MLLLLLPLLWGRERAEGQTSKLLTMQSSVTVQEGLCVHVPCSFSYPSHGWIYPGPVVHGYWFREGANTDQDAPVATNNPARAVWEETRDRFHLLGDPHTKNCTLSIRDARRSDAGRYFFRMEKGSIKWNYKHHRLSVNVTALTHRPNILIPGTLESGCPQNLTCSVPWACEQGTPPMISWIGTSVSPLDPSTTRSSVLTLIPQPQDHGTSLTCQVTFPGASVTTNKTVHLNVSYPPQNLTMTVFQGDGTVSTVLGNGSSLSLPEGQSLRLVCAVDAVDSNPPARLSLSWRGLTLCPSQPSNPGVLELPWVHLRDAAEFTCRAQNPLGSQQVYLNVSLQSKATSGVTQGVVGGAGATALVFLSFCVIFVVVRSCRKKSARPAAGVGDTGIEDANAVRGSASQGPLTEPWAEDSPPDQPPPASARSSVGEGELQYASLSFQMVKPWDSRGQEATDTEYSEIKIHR
Protein translocase subunit SecA (Escherichia coli (strain K12)), sequence (P10408 whole entry): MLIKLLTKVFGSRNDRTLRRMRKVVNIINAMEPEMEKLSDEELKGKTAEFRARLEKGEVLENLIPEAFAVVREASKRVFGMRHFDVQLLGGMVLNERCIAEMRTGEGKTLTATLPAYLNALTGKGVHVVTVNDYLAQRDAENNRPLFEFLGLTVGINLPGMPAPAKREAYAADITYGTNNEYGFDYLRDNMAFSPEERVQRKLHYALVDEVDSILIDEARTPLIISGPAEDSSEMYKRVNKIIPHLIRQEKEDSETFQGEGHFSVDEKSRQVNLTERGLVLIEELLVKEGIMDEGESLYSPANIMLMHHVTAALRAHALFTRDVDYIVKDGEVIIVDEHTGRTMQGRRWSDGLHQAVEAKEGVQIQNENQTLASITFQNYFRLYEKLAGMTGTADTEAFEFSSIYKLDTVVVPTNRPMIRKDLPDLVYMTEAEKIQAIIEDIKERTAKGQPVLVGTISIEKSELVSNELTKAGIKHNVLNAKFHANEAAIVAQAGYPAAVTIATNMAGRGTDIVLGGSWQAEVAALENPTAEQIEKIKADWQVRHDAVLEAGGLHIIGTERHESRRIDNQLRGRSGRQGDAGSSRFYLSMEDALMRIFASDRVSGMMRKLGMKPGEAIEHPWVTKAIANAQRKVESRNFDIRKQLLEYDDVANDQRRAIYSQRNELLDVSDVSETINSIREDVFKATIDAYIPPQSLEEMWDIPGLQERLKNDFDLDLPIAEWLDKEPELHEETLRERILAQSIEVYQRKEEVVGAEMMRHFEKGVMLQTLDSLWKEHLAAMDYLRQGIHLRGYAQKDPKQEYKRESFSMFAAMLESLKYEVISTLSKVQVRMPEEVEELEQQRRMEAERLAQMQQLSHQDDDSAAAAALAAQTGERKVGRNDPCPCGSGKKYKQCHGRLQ

Consider `CC(NC(=O)NCCCN(C)S(C)(=O)=O)c1ccncc1` (stereo unspecified), for which the Percent Effect is -0.684% in [1]; 8.86% in [2]; 5.26% in [3]; -2.69% in [4]; -2.77% in assay [5]; 5.38% in assay [6]. In addition, the Percent Effect was 10.8% in [7]; 1.71% in [8]; 12.5% in [9]; 20.2% in [10]; -14.2% in assay [11].

For the compound `CCN1CCCC1CN(CCN(C)C)S(=O)(=O)c1cccc(C#N)c1` (stereo unspecified), the Percent Effect in [1] was -5.4%; in [2] it was 13.7%; in assay [3], 3.08%; in assay [4] it was 5.43%; in assay [5], 6.27%; in [6] it was 4.09%. For the same compound, the Percent Effect in assay [7] was 8.16%; in [8], 0.578%; in assay [9] it was 4.3%; in assay [10], 10%; in assay [11], -4.67%.

Turning to `CN(Cc1ccc(Cl)s1)C(=O)c1cccc(OCC(N)=O)c1`, the Percent Effect is 1.02% in assay [1]; 5.41% in [2]; 0.84% in assay [3]; -1.09% in assay [4]; -3.09% in [5]; 0.952% in assay [6]. The Percent Effect is 11.2% in assay [7]; 15.1% in [8]; 4.76% in assay [9]; 14.6% in assay [10]; -3.46% in assay [11].

For the compound `O=C(NCc1ccc(F)cc1)N1CCC(C2OCCO2)CC1`, the Percent Effect was -3.74% in assay [1]; 7.89% in assay [2]; 6.23% in assay [3]; 6.03% in assay [4]; -1.66% in assay [5]; -8.28% in assay [6]. Further, the Percent Effect in [7] was 12.4%; in [8] it was 13.8%; in [9] it was 6.38%; in assay [10], 13%; in [11], -4.56%.

As for `CCn1nc(C(C)C)cc1C(=O)NCCCOC`, the Percent Effect was -2.71% in assay [1]; 6.94% in assay [2]; 0.234% in [3]; -3.62% in [4]; 6.51% in [5]; -1.77% in assay [6]. Also, the Percent Effect in [7] is 14.7%; in assay [8], -30.8%; in assay [9], 4.21%; in assay [10], 12.8%; in assay [11], -4.31%.

With `CN(C)C1CCN(C(=O)NCc2ccc(Cn3cncn3)cc2)CC1`, the Percent Effect in [1] is -4.29%; in [2], -5.41%; in assay [3], -5.16%; in [4] it was 28.9%; in assay [5], 9.85%; in assay [6] it was -2.38%. For the same compound, the Percent Effect is 14.5% in assay [7]; 6.43% in assay [8]; 5.82% in assay [9]; 17.1% in assay [10]; -10% in assay [11].

`O=S1(=O)COCCN1Cc1ccc(Cl)c(F)c1`: the Percent Effect was 0.108% in assay [1]; 16.2% in assay [2]; -3.31% in [3]; 17.6% in assay [4]; 3.28% in [5]; 2.38% in assay [6]. Also, the Percent Effect was 14.7% in assay [7]; 0.549% in [8]; 5.82% in assay [9]; 14.6% in assay [10]; -5.23% in [11].

With `COc1cccc2cc(CNCc3ccnc(N4CCOCC4)c3)oc12`, the Percent Effect in assay [1] is -5.63%; in assay [2], 0%; in [3] it was -16.9%; in [4], 3.48%; in assay [5], -6.7%; in assay [6] it was -6.41%. For the same compound, the Percent Effect in assay [7] is 10.6%; in assay [8] it was 26.6%; in assay [9], 1.48%; in assay [10], -11.1%; in [11], 3.15%.

On to `CCS(=O)(=O)N1CC[C@]2(C[C@@H](OCC3CC3)CO2)C1`, for which the Percent Effect in [1] was -5.7%; in assay [2] it was 5.41%; in assay [3], -4.19%; in assay [4], 27.4%; in assay [5], 6.94%; in [6], -1.74%. Further, the Percent Effect in assay [7] was 13.3%; in [8], 1.36%; in [9] it was 8.6%; in assay [10], 13.6%; in assay [11], -6.86%.

`Cc1cc(C[C@@H]2CCC[C@H]2NCc2ccccc2C(F)(F)F)on1`: the Percent Effect in [1] was -4.94%; in assay [2], 1.35%; in assay [3] it was 8.14%; in [4], -0.325%; in assay [5], 0%; in assay [6], 2.55%. Moreover, the Percent Effect in assay [7] is 6.4%; in assay [8], 13.5%; in assay [9], 2.15%; in [10] it was 9.09%; in [11] it was -10.5%.

Take `CNS(=O)(=O)c1ccc(CNC(=O)NCC2CCOC2)cc1` (stereo unspecified): the Percent Effect in [1] was -3.53%; in assay [2] it was 15.6%; in [3] it was 0.491%; in assay [4] it was 2.49%; in assay [5], 1.86%; in assay [6] it was -0.21%. Further, the Percent Effect is 11.7% in [7]; -1.37% in assay [8]; 7.62% in assay [9]; 14.1% in assay [10]; -9.18% in assay [11].
